# Measurements: ChEMBL document CHEMBL4513135, “CO-ADD screening of IQOG CSIS (Spain) compounds”
# Values joined by “and” are separate entries in the source; they are usually repeats but may differ in a detail not shown here. Equal entries are not always repeated. Entries with a potency or affinity are not part of this list.
# Tests used:
# Klebsiella pneumoniae = settings: Concentration 32 ug.mL-1, ASSAY_TEST Inhibition of Bacterial Growth, detection method Absorption (OD600), MEDIA CAMHB, plate type 384well, NBS, CORNING #3640, time 18 hr
# Candida albicans = settings: 32 ug/mL
# Cryptococcus neoformans = settings: Concentration 32 ug.mL-1; ASSAY_TEST Inhibition of Fungal Growth; detection method Resazurin; Absorption (OD600-OD570); plate type 384well; NBS; CORNING #3640
SMILES,Inhibition (Klebsiella pneumoniae),Inhibition (Candida albicans),Inhibition (Cryptococcus neoformans),Inhibition (Klebsiella pneumoniae; 32 ug/mL)
O=C(O)c1c[nH]c2ccccc12,-9.13%,6.48%,-9.05%,–
CN(C)c1nc(N)c(C#N)cc1C#N,27.85%,0.31%,-5.23%,–
CCCCNNC(=O)c1cc2ccccc2[nH]1,-6.75%,-0.51%,-1.71%,–
C#CCN(C)c1nc(NCCCC2CCN(Cc3ccccc3)CC2)c(C#N)cc1C#N,-7.79%,3.51%,-58.85%,–
Cn1ccnc1C1c2ccc3cccnc3c2Oc2nc3c(c(N)c21)CCC3 (stereo not given),5.38%,2.9%,-104.91%,–
N#C/C(=C\c1ccccc1Cl)C(=O)c1ccccc1,13.98%,10.6%,-6.26%,–
COc1cc(C2C(C#N)=C(N)Oc3ccc4ccccc4c32)ccc1O (stereo not given),5.47%,0.23%,-49.89%,–
CC/C(C)=N/NC(=O)Cc1c[nH]c2ccccc12,0.18%,-0.57%,-5.32%,–
O=C(N[C@H]1CC[C@H](O)CC1)c1ccccc1,10.98%,2.54%,-38.05%,–
N#Cc1c(N)nc(N)c(C#N)c1-c1ccccc1,13.82%,1.47%,-29.88%,–
COc1nc2nc3c(c(N)c2cc1C#N)CCCC3,13.26%,2.72%,-84.27%,–
COc1ccc(C2c3c(nc4c(c3N)CCCC4)Oc3ccc4ccccc4c32)cc1OC (stereo not given),-20.58%,2.65%,0.83%,–
c1ccc(CNc2ncnc3c2cnn3-c2ccccc2)cc1,-0.11%,0.45%,-6.46%,–
CC(=O)Nc1nn(C)c2nc3nc4c(c(N)c3cc12)CCCC4,–,–,–,12.62% and 9.74%
O=C(Cc1cccc2ccccc12)N/N=C/c1c[nH]c2ccccc12,10.96%,1.2%,-4.19%,–
COc1ccccc1[C@H]1c2c(ccc3ccccc23)O/C(=N\Br)[C@@]1(Br)C#N,5.34%,8.63%,-5.55%,–
COc1ccc2cc(C3C4=C(CC(C)(C)CC4=O)Oc4nc5c(c(N)c43)CCCC5)c(Cl)nc2c1 (stereo not given),5.45%,7.25%,-9.09%,–
N#CC1=C(Cl)Oc2c(ccc3ccccc23)C1c1ccccc1[N+](=O)[O-] (stereo not given),5.03%,3.33%,-51.56%,–
CN(C)c1nc(N)c(C#N)cc1C#N.Cl,–,3.18% and 2.67%,–,-3.22% and 8.57%
C#CCN(C)c1nc(N)c(C#N)cc1C#N,–,–,–,17.2% and 7.82%
Cc1ccc2nc(Cl)c(/C=N/C(C)(C)C)cc2c1,7.37%,7.21%,-0.47%,–
C#CCN(C)c1ncc(C#N)c(N)n1,9.44%,5.2%,-42.08%,–
C#CCN(C)Cc1cc2cc(OCCCC3CCN(Cc4ccc(OC)c5ncccc45)CC3)ccc2n1C,-9.53%,0.97%,-73.89%,–
COC1(N)Oc2ccc3ccccc3c2C(c2ccccc2)C1(Br)C#N (stereo not given),-5.7%,8.36%,-6.17%,–
Cc1ccc(C2c3ccc4ccccc4c3Oc3nc4c(c(N)c32)CCCC4)cc1 (stereo not given),-8.56%,2.81%,5.66%,–
CC1CN(C)c2c(C#N)c(-c3ccccc3)c(C#N)c(=N)n21 (stereo not given),18.9%,1.63%,-66.3%,–

SMILES,Inhibition (Klebsiella pneumoniae),Inhibition (Candida albicans),Inhibition (Cryptococcus neoformans),Inhibition (Klebsiella pneumoniae; 32 ug/mL)
CC1(C)OC(=O)C(=Cc2ccc([N+](=O)[O-])cc2)C(=O)O1,18.71%,1.46%,-6.06%,–
CCOC(=O)CCc1c[nH]c2ccccc12,-13.33%,5.29%,-6.58%,–
Cc1nn(-c2ccccc2)c2ncnc(NCc3ccccc3)c12,6.27%,-0.21%,-3.05%,–
COc1cc(CCC(N)=O)ccc1O,11.33%,-0.74%,-2.02%,–
N#CC1=C(N)Oc2ccc3ccccc3c2C1c1cccc([N+](=O)[O-])c1 (stereo not given),6.14%,10.7%,-44.61%,–
COc1ccc(-c2c(C#N)c(=O)oc3c2ccc2ccccc23)cc1,–,2.65% and 6.62%,–,4.75% and -0.52%
CNCc1cc2cc(OC)ccc2n1C.Cl,8.64%,-1.26%,1.35%,–
COc1ccc2cc(C3C4=C(CC(C)(C)CC4=O)Oc4nc5c(c(N)c43)CCC5)c(Cl)nc2c1 (stereo not given),7.42%,10.1%,-1.53%,–
COc1cccc(C2c3c(ccc4ccccc34)OC(=N)C2(Br)C#N)c1 (stereo not given),–,–,–,14.84% and 5.04%
Cc1ccc2nc(Cl)c(/C=N/OCc3ccccc3)cc2c1,9.15%,2.45%,-9.27%,–
N#Cc1cc(Br)cc(Br)c1N,-0.57%,4.77%,-9.46%,–
COc1ccccc1C1c2ccc3ccccc3c2OC(=NBr)C1(Br)C#N (stereo not given),11.44%,0.7%,-47.56%,–
C#CCN(C)c1cc(Cl)nc(N)n1,16.87%,11.4%,-46.13%,–
COc1[nH]c(=O)ccc1C#N,19.79%,7.91%,-56.43%,–
Cc1ccc(C(O)SNNc2ncnc3c2c(C)nn3-c2ccccc2)cc1 (stereo not given),-18.74%,1.06%,-5.03%,–
Cc1ccc(C2c3ccc4ccccc4c3Oc3nc4c(c(N)c32)CCCC4)cc1.Cl (stereo not given),-14.84%,5.49%,0.21%,–
C#CCn1c(N)c(C#N)c2cc(O)ccc21,10.3%,1.41%,-78.39%,–
N#Cc1c(NC2CCC(Cc3ccccc3)CC2)nc(NC2CCN(Cc3ccccc3)CC2)c(C#N)c1-c1ccccc1 (stereo not given),-7.01%,2.46%,-20.4%,–
COc1nc2nc3c(c(N)c2cc1C#N)CN(Cc1ccccc1)CC3,8.31%,1.24%,-69.67%,–
COc1ccccc1C1C(C#N)=C(N)Oc2[nH]nc(C)c21 (stereo not given),0.76%,2.02%,-7.07%,–
COC(=O)C(=Cc1ccc([N+](=O)[O-])cc1)NC(=O)c1ccccc1,11.76%,0.51%,-0.7%,–
O=C1SC(SCc2ccccc2)=NC1=Cc1ccccc1,8.07%,1.92%,-3.98%,–
CCOC(N)=CC#N,-6.69%,0.84%,-10.57%,–
CCOC(=O)C1=C(C)OC(N)=C(C#N)C1c1cccnc1 (stereo not given),0.99%,0.38%,-18.71%,–
CN1C/C(=C\Cl)n2c1c(C#N)cc(C#N)c2=O,5.49%,1.11%,-52.5%,–
C#CCN(C)c1nc(NCCCCC2CCN(Cc3ccccc3)CC2)c(C#N)cc1C#N,0.44%,3.03%,-41.21%,–

SMILES,Inhibition (Klebsiella pneumoniae),Inhibition (Candida albicans),Inhibition (Cryptococcus neoformans),Inhibition (Klebsiella pneumoniae; 32 ug/mL)
CCOc1nc(N)c(C#N)cc1C#N,12.55%,44.3%,-83.12%,–
O=Cc1c(-c2ccc(Br)cc2)nc2ccccn12,19.86%,0.21%,-4.41%,–
O=C(NNCc1ccco1)c1cc2ccccc2[nH]1,1.78%,-0.84%,-3.8%,–
COc1nc2nc3c(c(N)c2cc1C#N)CCCC3.Cl,10.99%,1.08%,-96.28%,–
N#Cc1c(N)nc(Cl)c(C#N)c1-c1ccccc1,1.22%,6.28%,-2.34%,–
Cc1ccc(C2C(C#N)=C(N)Oc3c2ccc2ccccc32)cc1 (stereo not given),1.87%,-0.54%,-6.98%,–
Cc1nc2c3c(C)nn(-c4ccccc4)c3ncn2n1,13.92%,-0.04%,-2.13%,–
Cc1ccc(S(=O)(=O)N[C@H]2CC[C@H](O)CC2)cc1,11.86%,0.9%,-40.23%,–
O=C(Cc1c[nH]c2ccccc12)NN=Cc1ccccc1,-6%,-0.87%,-1.93%,–
COc1cc(C2C(C#N)=C(N)Oc3c2ccc2ccccc32)ccc1O (stereo not given),-1.93%,22.7%,-42.63%,–
Cc1nc(Nc2ccccc2)c2cnn(-c3ccccc3)c2n1,17.53%,0.68%,-5.65%,–
CCOC(=O)C1=C(C)OC(N)=C(C#N)C1c1ccc([N+](=O)[O-])cc1 (stereo not given),12.45%,-0.07%,-64.89%,–
COc1ccc(CNNC(=O)c2cc3ccccc3[nH]2)cc1,-6.62%,0.44%,-2.55%,–
CCOC(=O)c1c(C)nc2nc3c(c(N)c2c1-c1ccc(OC)cc1)CCCCCC3,2.79%,-1.03%,-97%,–
CCOC(=O)c1c(C)[nH]c2ccc(OC)cc12,6.33%,1.53%,-2.15%,–
Clc1ccc(-c2cn3ccccc3n2)cc1,18.54%,-1.23%,-7.53%,–
N#CC1(Br)C(=NBr)Oc2ccc3ccccc3c2C1c1ccccc1[N+](=O)[O-] (stereo not given),5.57%,4.94%,-80.32%,–
Cl.Nc1c2c(nc3c1C(c1ccccc1)c1c(ccc4ccccc14)O3)CCCC2 (stereo not given),8.19%,1.33%,-0.7%,–
N#Cc1cc(C#N)c(N2CCCC2)nc1N1CCCC1,22.43%,-0.31%,-5.24%,–
O=C(NCc1ccccc1)c1cc2ccccc2[nH]1,1.5%,-0.44%,-6.86%,–
COc1cc(C2c3c(nc4c(c3N)CCC4)Oc3ccc4ccccc4c32)ccc1O (stereo not given),23.66%,-1.69%,-4.01%,–
Cc1n[nH]c2c1C(c1ccc([N+](=O)[O-])cc1)C(C#N)=C(N)O2 (stereo not given),-7.74%,3.15%,-4.51%,–
Nc1n[nH]c2c1C(c1ccccc1)CC(=O)N2 (stereo not given),23.2%,1.67%,-57.28%,–
O=C(N/N=C/c1c[nH]c2ccccc12)C(c1ccccc1)c1ccccc1,10.97%,1.46%,-1.94%,–
